The values below come from PubChem BioAssay AID485297 (National Center for Advancing Translational Sciences (NCATS), 2010).

In all, about 320,000 compounds went through this assay and about 9,100 (2.8%) were called active. Roughly 3% stayed inconclusive and do not appear here. Calls come from the whole dose curve; as a rule, active = well fitted activation curve with a large enough effect; inconclusive = small, poorly fitted or top-dose-only effect; inactive = no such curve, though single readings can be large or run the other way. The list comes from a sample in which actives are over-represented; it also holds similar structures and randomly drawn compounds.
Potency is the fitted concentration of half-maximal effect.

A short description of the assay: qHTS Assay for Rab9 Promoter Activators. For activation, negative = inhibition: % of control where 0% means no effect. Note: nearly all actives have a fitted effect of over 60% in size. Conditions: Huh7 Rab9 promoter-luciferase reporter, luminescence, 24 h; series mostly up to 9.22 µM; activation, negative = inhibition: at the top concentration. An outline of the steps: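 Luciferase signal after 10 min detection reagent at ambient indicates Rab9 promoter upregulation; stably transfected Huh7 cells were treated 24 h with compound in DMSO at 37 °C, 5% CO2.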
(Quantitative high-throughput screening tests each substance at several concentrations.)
With `CC(=O)Nc1ccc(NC(=O)CSc2nnnn2C2CCCCC2)cc1`, the “activation, negative = inhibition” value is -1.4% (inactive).

Turning to `C/C(=N\NC(=O)OC(C)(C)C)c1ccc[nH]1`, the Potency was 2820 nM (active).

`CC(C)(C)n1ncc2c(=O)n(Cc3c(Cl)cccc3Br)cnc21`: the “activation, negative = inhibition” value was -2.66% (inactive).

As to `CN(C)c1nc(-c2cccnc2)nc(-c2ccc(Cl)cc2)c1C#N`, the “activation, negative = inhibition” value is 3.11% (inactive).

`Cc1cc(SCc2c(F)cccc2Cl)nc(=O)[nH]1`: the “activation, negative = inhibition” value is 8.66% (inactive).

As for `O=C(C1CC(=O)N(C2CCCC2)C1)N1CCN(c2cccc(C(F)(F)F)c2)CC1` (stereo not drawn), the “activation, negative = inhibition” value is -9.77% (inactive).

In the case of `COc1ccc(-c2nc3n(c2Br)CCC3)cc1`, the Potency is 2510 nM (active).

For the compound `O=C(Nc1ccccc1Cl)c1ccc2nsnc2c1`, the Potency is 2510 nM (active).

For `O=C(NCC1CCCO1)c1cc2c(s1)CCCC2` (stereo not drawn), the Potency was 2510 nM (active).

As to `COc1ccc(Cl)cc1NC(=O)COc1ccc2c(c1)OCO2`, the “activation, negative = inhibition” value was -4.81% (inactive).

As for `COc1ccc(Cl)cc1C(=O)OCC(=O)NCc1cccs1`, the “activation, negative = inhibition” value was 2.82% (inactive).

As to `CCCC(=O)Nc1ccc2c(c1)nc(CCNC(=O)c1ccco1)n2C`, the “activation, negative = inhibition” value is 1.93% (inactive).

For the compound `O=C(c1ccc2nc(N3CCOCC3)sc2c1)N1CCN(c2ccc(Cl)cc2)CC1`, the “activation, negative = inhibition” value was -0.252% (inactive).

For the compound `Cc1ccc(CN2CC(C(=O)N3CCN(S(=O)(=O)c4ccccc4)CC3)CC2=O)cc1` (stereo not drawn), the “activation, negative = inhibition” value is -0.553% (inactive).

`Cc1ccc(OCC(=O)Nc2nnc(-c3ccco3)s2)cc1`: the “activation, negative = inhibition” value is 0.409% (inactive).

With `Cc1ccc(SCCC(=O)NC(C(C)C)C(C)C)cc1`, the “activation, negative = inhibition” value was -5.64% (inactive).

With `CC1CCCC(C)N1C(=O)CSc1nnnn1C1CCCC1` (stereo not drawn), the “activation, negative = inhibition” value was 22.7% (inactive).

As to `COc1ccc(CNC(=O)CN2C(=O)NC3(CCCc4sccc43)C2=O)cc1` (stereo not drawn), the “activation, negative = inhibition” value was 6.95% (inactive).

`Fc1cccc(Cl)c1CSc1ccc(-c2ccco2)nn1`: the Potency is 2510 nM (active).

With `COc1ccccc1C(=O)NCCC(=O)NC1=NCCS1`, the “activation, negative = inhibition” value was 0.791% (inactive).

As to `CCOC(=O)CSc1nnc(-c2ccncc2)o1`, the “activation, negative = inhibition” value is -6.83% (inactive).

In the case of `Cc1ccc(NC(=O)c2cccs2)cc1S(=O)(=O)N(C)C`, the “activation, negative = inhibition” value is 17.2% (inactive).

Regarding `O=C(NCc1ccc2c(c1)OCO2)c1ccc(Cl)s1`, the “activation, negative = inhibition” value is 13% (inactive).

Turning to `CCCCc1nc2cc(C(=O)NCCc3cnn(C)c3)ccc2o1`, the “activation, negative = inhibition” value is 21.1% (inactive).

`O=C(CNC(=O)c1ccc(F)cc1)c1ccccc1`: the Potency is 794 nM (active).

On to `CC1CCCC(NC(=O)c2cc(-c3ccncc3)nc3ccccc23)C1C` (stereo not drawn), for which the “activation, negative = inhibition” value was 13.4% (inactive).

For `COC(=O)c1ccc(NC(=O)Nc2ccc(C)cc2)cc1`, the “activation, negative = inhibition” value is 27.4% (inactive).

Take `Brc1ccc2nc(N3CCCC3)sc2c1`: the Potency is 1410 nM (active).

As to `CN(C)c1ccnc(Nc2ccc(F)cc2)c1C#N`, the “activation, negative = inhibition” value was 0.525% (inactive).

`CCOc1cc(CNCc2ccccn2)ccc1OCC(=O)NC(C)(C)C`: the “activation, negative = inhibition” value is -0.141% (inactive).

Take `CSc1ccccc1NC(=O)COC(=O)CCCOc1ccc(C)cc1`: the “activation, negative = inhibition” value is -2% (inactive).

As to `COc1ccccc1CNS(=O)(=O)c1cc(C(=O)NCc2ccccn2)c(Cl)cc1Cl`, the “activation, negative = inhibition” value was -2.2% (inactive).

Consider `COCCCNc1nc2c(-c3cccc(C)c3)nnn2c2ccc(Cl)cc12`, for which the “activation, negative = inhibition” value was 12.4% (inactive).

Consider `O=C(Nc1ccc(C(=O)N2CCCCC2)cc1)c1cccc([N+](=O)[O-])c1`, for which the “activation, negative = inhibition” value is 2.09% (inactive).

On to `Cc1ccc(SCC(=O)Nc2ccc3c(c2)OCCO3)cc1`, for which the Potency is 3160 nM (active).

With `COc1cc(OC)cc(C(=O)NNC(=O)CCOc2ccccc2OC)c1`, the “activation, negative = inhibition” value was -1.58% (inactive).

Take `O=C(O)c1cccc(N2C(=O)Nc3ccccc3N2O)c1`: the “activation, negative = inhibition” value is -0.52% (inactive).

For the compound `Cc1cccc(-n2cnc(C(=O)Nc3cccnc3)c2)n1`, the Potency is 2240 nM (active).

As for `CC1CC2C3CCC4=CC(=O)C=C[C@]4(C)[C@@]3(F)[C@@H](O)C[C@]2(C)[C@@]1(O)C(=O)CO` (stereo partly drawn), the “activation, negative = inhibition” value is 4.04% [at 46.1 µM] (inactive).

On to `Cc1ccc(NC(=O)CCCNC(=O)c2ccc(Cl)cc2)cc1S(=O)(=O)N1CCOCC1`, for which the “activation, negative = inhibition” value was 0.843% (inactive).

As to `Cc1ccc2cc(/C=N/NC(=O)[C@@H]3CCCN3)c(Cl)nc2c1`, the “activation, negative = inhibition” value was -0.292% (inactive).

Regarding `CCOc1ncccc1C(=O)Nc1ccc(S(=O)(=O)Nc2nc(C)cc(C)n2)cc1`, the “activation, negative = inhibition” value is -2.54% (inactive).

As for `CCC1(C)CC(=O)NC1=O` (stereo not drawn), the activation, negative = inhibition was 7.83% [at 46.1 µM] (inactive).

On to `Cn1ccnc1SCC(=O)Nc1ccc2c(c1)OCCO2`, for which the Potency was 2510 nM (active).

In the case of `Cc1nn(Cc2ccc(Cl)cc2)c(Cl)c1/C=N/NC(=O)c1cccnc1`, the “activation, negative = inhibition” value is -0.877% (inactive).

In the case of `O=C(Nc1nnc(CCN2CCCCC2)s1)c1cccc(Cl)c1`, the “activation, negative = inhibition” value is -0.809% (inactive).

Turning to `CC1CC1C(=O)OCC(=O)Nc1cccc(F)c1` (stereo not drawn), the “activation, negative = inhibition” value was 1.62% (inactive).

As to `Cc1ccc(S(=O)(=O)Cc2cc(-c3ccc(Cl)cc3)no2)cc1`, the “activation, negative = inhibition” value is -2.55% (inactive).

As to `CC(=NCc1ccco1)c1c(C(F)(F)F)[nH]n(-c2nc3ccccc3s2)c1=O`, the Potency was 2000 nM (active).

As for `O=C(NCC(=O)N1CCN(c2ccccc2F)CC1)c1cccs1`, the “activation, negative = inhibition” value is 29.4% (inactive).

In the case of `CCCn1nc(C(=O)OCc2nc(N)nc(Nc3ccccc3C)n2)c2ccccc2c1=O`, the “activation, negative = inhibition” value was -5.96% (inactive).

Turning to `CCC(=O)c1ccc(OCC(=O)Nc2ccc(N3CCCCC3)cc2)cc1`, the “activation, negative = inhibition” value was 0.0254% (inactive).

As to `Cc1nc2cc(NC(=O)Nc3cccc(F)c3)ccc2n1C`, the Potency is 89.1 nM (active).
